In PubChem BioAssay (EPA / NIEHS):
The source made the active and inactive calls. Rule for the calls: active = hit-call score of the fitted dose curve at least 0.9, where 1 is the maximum; inactive = score below 0.9.

Experiments:
Settings in all cases: mRNA level, 48 h; actives raise or lower the signal
[1] = read-out: 3-Hydroxy-3-Methylglutaryl-CoA Synthase 2 (HMGCS2), HMGCS2 (gene 3158); assay: LTEA_HepaRG_HMGCS2: Life Technologies and Expression Analysis (LTEA) Assay for 3-Hydroxy-3-Methylglutaryl-CoA Synthase 2 (HMGCS2) using HepaRG (AID 2283504)
Method in brief: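 qRT-PCR read-out of HMGCS2 transcript, normalised to three housekeeping genes, in HepaRG cells after 48 h chemical exposure. Eight-point curves from 100 uM, half-log dilutions, 0.5% DMSO vehicle; gain or loss fitted relative to DMSO baseline.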

[2] = read-out: HGF (gene 3082); assay: LTEA_HepaRG_HGF: Life Technologies and Expression Analysis (LTEA) Assay for Hepatocyte Growth Facto (HGF) using HepaRG (AID 2283505)
Method in brief: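 HepaRG, 48 h dosing, 8-pt half-log series from 100 uM in 0.5% DMSO, duplicates. Readout: TaqMan qRT-PCR of HGF mRNA, housekeeping-normalized; bidirectional curve fit vs DMSO baseline.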

[3] = read-out: Intercellular Adhesion Molecule 1 (ICAM1), ICAM1 (gene 3383); assay: LTEA_HepaRG_ICAM1: Life Technologies and Expression Analysis (LTEA) Assay for Intercellular Adhesion Molecule 1 (ICAM1) using HepaRG (AID 2283507)
Method in brief: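 HepaRG, 48 h exposure, 8-pt half-log series from 100 uM, 0.5% DMSO vehicle, duplicates. Readout: TaqMan qRT-PCR mRNA, housekeeping-normalized (ACTB/GAPDH/POLR2A). Bidirectional curve fit vs DMSO baseline.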

[4] = read-out: Insulin-like growth factor-binding protein 1 (IGFBP1), IGFBP1 (gene 3484); assay: LTEA_HepaRG_IGFBP1: Life Technologies and Expression Analysis (LTEA) Assay for Insulin-like growth factor-binding protein 1 (IGFBP1) using HepaRG (AID 2283508)
Method in brief: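 qRT-PCR mRNA read-out (TaqMan, Fluidigm array), normalised to three housekeeping genes; HepaRG cells, 48 h exposure, 8-pt half-log series from 100 uM, 0.5% DMSO vehicle; bidirectional curve fit vs DMSO baseline.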

[5] = read-out: Interleukin 6 (IL6), IL6 (gene 3569); assay: LTEA_HepaRG_IL6: Life Technologies and Expression Analysis (LTEA) Assay for Interleukin 6 (IL6) using HepaRG (AID 2283509)
Method in brief: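 qRT-PCR read-out of IL6 transcript, normalized to three housekeeping genes, after 48 h chemical exposure of HepaRG cells; 8-point half-log series, top 100 uM, 0.5% DMSO vehicle. Bidirectional curve fitting against DMSO baseline.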

[6] = read-out: Interleukin 6 Receptor (IL6R), IL6R (gene 3570); assay: LTEA_HepaRG_IL6R: Life Technologies and Expression Analysis (LTEA) Assay for Interleukin 6 Receptor (IL6R) using HepaRG (AID 2283510)
Method in brief: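 HepaRG, 48 h exposure, 8-pt half-log series, top 100 uM, 0.5% DMSO vehicle, duplicates. Read-out: TaqMan qRT-PCR of IL6R transcript, housekeeping-gene normalized. Gain or loss fitted relative to DMSO baseline.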

[7] = read-out: Potassium channel subfamily K member 1 (KCNK1), KCNK1 (gene 3775); assay: LTEA_HepaRG_KCNK1: Life Technologies and Expression Analysis (LTEA) Assay for Potassium channel subfamily K member 1 (KCNK1) using HepaRG (AID 2283511)
Method in brief: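 HepaRG, 48 h exposure, 8-pt half-log series top 100 uM, 0.5% DMSO vehicle, duplicates. Readout: KCNK1 transcript by qRT-PCR (Fluidigm array), housekeeping-normalized; bidirectional curve fit relative to DMSO baseline.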

[8] = read-out: Keratin 19 (KRT19), KRT19 (gene 3880); assay: LTEA_HepaRG_KRT19: Life Technologies and Expression Analysis (LTEA) Assay for Keratin 19 (KRT19) using HepaRG (AID 2283512)
Method in brief: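 HepaRG, 48 h chemical exposure, 8-pt half-log CRC from 100 uM, 0.5% DMSO vehicle, duplicates. Readout: TaqMan qRT-PCR of KRT19 mRNA, housekeeping-normalized (ACTB/GAPDH/POLR2A). Bidirectional fit vs DMSO baseline.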

[9] = read-out: JUN Transcription Factor, JUN (gene 3725); assay: LTEA_HepaRG_JUN: Life Technologies and Expression Analysis (LTEA) Assay for JUN Transcription Factor using HepaRG (AID 2283513)
Method in brief: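 HepaRG, 48 h exposure, 8-pt half-log series top 100 uM, 0.5% DMSO, duplicate. JUN mRNA by qRT-PCR (Fluidigm), housekeeping-normalized (ACTB/GAPDH/POLR2A); bidirectional curve fit vs DMSO baseline.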

[10] = read-out: Lipase C (LIPC), LIPC (gene 3990); assay: LTEA_HepaRG_LIPC: Life Technologies and Expression Analysis (LTEA) Assay for Lipase C (LIPC) using HepaRG (AID 2283514)
Method in brief: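 HepaRG, 48 h exposure, 8-pt half-log series from 100 uM in 0.5% DMSO, duplicates. Readout: LIPC mRNA by Fluidigm qRT-PCR, housekeeping-normalized (ACTB/GAPDH/POLR2A). Gain or loss fitted bidirectionally against DMSO baseline.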

[11] = read-out: matrix metalloproteinase-10 (MMP10), MMP10 (gene 4319); assay: LTEA_HepaRG_MMP10: Life Technologies and Expression Analysis (LTEA) Assay for matrix metalloproteinase-10 (MMP10) using HepaRG (AID 2283517)
Method in brief: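 Transcript levels come from Fluidigm qRT-PCR normalized to three housekeeping genes, with curves fitted bidirectionally against 0.5% DMSO. Human HepaRG cells were dosed for 48 hours at concentrations up to 100 uM.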

[12] = read-out: MYC, MYC (gene 4609); assay: LTEA_HepaRG_MYC: Life Technologies and Expression Analysis (LTEA) Assay for MYC using HepaRG (AID 2283518)
Method in brief: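 qRT-PCR read-out of MYC transcript (Fluidigm TaqMan, housekeeping-normalized) after 48 h chemical exposure of HepaRG cells; eight concentrations, top 100 uM, half-log steps. Bidirectional curve fitting against 0.5% DMSO vehicle baseline.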

[13] = read-out: matrix metalloproteinase-3 (MMP3), MMP3 (gene 4314); assay: LTEA_HepaRG_MMP3: Life Technologies and Expression Analysis (LTEA) Assay for matrix metalloproteinase-3 (MMP3) using HepaRG (AID 2283519)
Method in brief: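 qRT-PCR read-out of MMP3 mRNA (normalised to three housekeeping genes) in HepaRG liver cells after 48 h chemical exposure; 8-point half-log series, top 100 uM, 0.5% DMSO vehicle. Bidirectional curve fitting against DMSO baseline.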

[14] = read-out: Paternally Expressed 10 (PEG10), PEG10 (gene 23089); assay: LTEA_HepaRG_PEG10: Life Technologies and Expression Analysis (LTEA) Assay for Paternally Expressed 10 (PEG10) using HepaRG (AID 2283520);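 for AC50: PEG10 transcript by qRT-PCR normalised to ACTB GAPDH and POLR2A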
Method in brief: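 qRT-PCR read-out: PEG10 mRNA normalised to three housekeeping genes, fitted bidirectionally against 0.5% DMSO vehicle. HepaRG cells received test chemicals for 48 h in serum-free induction medium, 8 points, top 100 uM, half-log steps.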

[15] = read-out: Nuclear factor NF-kappa-B p105 subunit (Homo sapiens) (UniProt P19838); assay: LTEA_HepaRG_NFKB1: Life Technologies and Expression Analysis (LTEA) Assay for Nuclear Factor Kappa B Subunit 1 (NFKB1) using HepaRG (AID 2283521)
Method in brief: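 Differentiated human HepaRG cells were exposed for 48 h in serum-free induction medium to eight concentrations (top 100 uM, half-log steps, 0.5% DMSO), in duplicate. NFKB1 mRNA was measured by TaqMan qRT-PCR, normalized to ACTB/GAPDH/POLR2A, and fitted bidirectionally against DMSO.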

[16] = read-out: Protein phosphatase 2A (PPP2R4), PTPA (gene 5524); assay: LTEA_HepaRG_PPP2R4: Life Technologies and Expression Analysis (LTEA) Assay for Protein phosphatase 2A (PPP2R4) using HepaRG (AID 2283522)
Method in brief: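 HepaRG, 48 h exposure, 8-pt half-log series from 100 uM, 0.5% DMSO vehicle, duplicates. Readout: PPP2R4 mRNA, Fluidigm qRT-PCR, housekeeping-normalized. Bidirectional curve fit vs DMSO baseline.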

[17] = read-out: Phosphatase and tensin (PTEN), PTEN (gene 5728); assay: LTEA_HepaRG_PTEN: Life Technologies and Expression Analysis (LTEA) Assay for Phosphatase and tensin (PTEN) using HepaRG (AID 2283523)
Method in brief: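 HepaRG, 48 h exposure, 8-pt half-log series from 100 uM top, 0.5% DMSO vehicle, duplicates. Readout: Fluidigm qRT-PCR of PTEN transcript; housekeeping normalization (ACTB, GAPDH, POLR2A). Gain or loss fitted relative to DMSO baseline.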

[18] = read-out: solute carrier (SLC22A1), SLC22A1 (gene 6580); assay: LTEA_HepaRG_SLC22A1: Life Technologies and Expression Analysis (LTEA) Assay for solute carrier (SLC22A1) using HepaRG (AID 2283524)
Method in brief: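 qRT-PCR readout (TaqMan, Fluidigm arrays) of SLC22A1 transcript, normalized to three housekeeping genes; bidirectional curve fit relative to 0.5% DMSO vehicle. Differentiated human HepaRG cells, 48 h chemical exposure, top concentration 100 uM, half-log steps, eight points.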

[19] = read-out: NAD(P)H dehydrogenase [quinone] 1 (NQO1), NQO1 (gene 1728); assay: LTEA_HepaRG_NQO1: Life Technologies and Expression Analysis (LTEA) Assay for NAD(P)H dehydrogenase [quinone] 1 (NQO1) using HepaRG (AID 2283526)
Method in brief: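 qRT-PCR read-out (Fluidigm TaqMan), normalized to three housekeeping genes, after 48 h chemical exposure of HepaRG cells. Concentrations: eight points, top 100 uM, half-log steps, 0.5% DMSO vehicle. Gain or loss of signal fitted relative to DMSO.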

[20] = read-out: succinate dehydrogenase complex iron sulfur subunit B (SDHB), SDHB (gene 6390); assay: LTEA_HepaRG_SDHB: Life Technologies and Expression Analysis (LTEA) Assay for succinate dehydrogenase complex iron sulfur subunit B (SDHB) using HepaRG (AID 2283528)
Method in brief: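 HepaRG, 48 h exposure, 8-pt half-log series from 100 uM in 0.5% DMSO, duplicates. Readout: SDHB mRNA by Fluidigm qRT-PCR vs housekeeping genes; bidirectional fit relative to DMSO.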

Measured: AC50

Chain of Nuclear factor NF-kappa-B p105 subunit (Homo sapiens) (P19838 whole entry, looked up): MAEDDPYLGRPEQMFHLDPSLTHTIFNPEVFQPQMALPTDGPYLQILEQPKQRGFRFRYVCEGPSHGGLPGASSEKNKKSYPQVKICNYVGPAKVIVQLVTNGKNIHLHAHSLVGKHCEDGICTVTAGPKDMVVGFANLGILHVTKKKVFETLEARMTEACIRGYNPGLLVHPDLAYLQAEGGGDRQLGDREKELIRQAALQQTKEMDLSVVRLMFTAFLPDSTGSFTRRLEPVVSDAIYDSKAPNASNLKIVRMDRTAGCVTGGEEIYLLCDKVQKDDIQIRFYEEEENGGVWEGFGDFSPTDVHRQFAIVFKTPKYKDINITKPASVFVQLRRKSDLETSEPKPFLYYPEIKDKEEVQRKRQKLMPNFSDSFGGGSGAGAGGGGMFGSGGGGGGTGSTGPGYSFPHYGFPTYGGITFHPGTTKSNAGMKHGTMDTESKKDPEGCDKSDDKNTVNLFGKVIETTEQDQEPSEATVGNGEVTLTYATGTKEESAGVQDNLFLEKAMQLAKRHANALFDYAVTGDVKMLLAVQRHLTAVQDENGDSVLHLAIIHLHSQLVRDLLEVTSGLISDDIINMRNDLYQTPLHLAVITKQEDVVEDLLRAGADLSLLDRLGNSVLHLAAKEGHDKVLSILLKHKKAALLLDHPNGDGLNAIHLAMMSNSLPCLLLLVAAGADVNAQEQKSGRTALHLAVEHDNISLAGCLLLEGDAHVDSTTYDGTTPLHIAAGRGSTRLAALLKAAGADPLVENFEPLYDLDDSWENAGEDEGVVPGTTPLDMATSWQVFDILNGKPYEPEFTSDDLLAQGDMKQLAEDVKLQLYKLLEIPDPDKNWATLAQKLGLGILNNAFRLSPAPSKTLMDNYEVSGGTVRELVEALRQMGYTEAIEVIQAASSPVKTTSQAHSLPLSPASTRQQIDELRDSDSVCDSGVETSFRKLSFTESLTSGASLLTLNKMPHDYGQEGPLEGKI

Cn1sc(Cl)cc1=O
inactive: all assays above

O=C(O)C(F)(F)C(F)(F)C(F)(F)C(F)(F)C(F)(F)C(F)(F)C(F)(F)C(F)(F)C(F)(F)C(F)(F)F
active: [6] 47.8 µM
not listed: [18]
inactive: all other assays above

CCN1CCC2(CC1)COc1cc3c(cc12)N(C(=O)c1ccc(-c2ccc(-c4nnc(C)o4)cc2C)cc1)CC3
inactive: [2] | [8] | [10] | [12] | [19]
active: [1] 22.8 µM | [3] 11.1 µM | [4] 13.4 µM | [5] 16 µM | [6] 31.8 µM | [7] 29.3 µM | [9] 18.2 µM | [11] 76.1 µM | [13] 46.8 µM | [14] 15.6 µM | [15] 46.8 µM | [16] 21.8 µM | [17] 22.7 µM | [18] 22.9 µM | [20] 24.8 µM

CCC(=O)C(CC(C)N(C)C)(c1ccccc1)c1ccccc1 (stereo not drawn)
active: [1] 36.2 µM | [8] 18.9 µM | [14] 26.3 µM
not listed: [15]
inactive: all other assays above
